What follows are compounds tested against AMP-activated protein kinase, AMPK (Homo sapiens) (UniProt P54646+O43741+P54619+Q9UGJ0+Q9Y478+Q13131+Q9UGI9) (assay: AMP-dependent Kinase enzyme assay. An in vitro enzyme assay that detects ADP turnover that is directly proportional to AMPK activity. This uses naive AMPK that is activated during the assay with MK-8722). Conditions: 30 µM.
Type: functional
Parameters: scale not given: direction of the effect not stated beside the values

SMILES	Percent Effect
CC(C)Oc1cc(N2CCN(Cc3ccsc3)C(CCO)C2)nc(N)n1 (stereo not given)	-13.7%
Cc1ccccc1CCC(=O)N1CCc2ncnc(NCCO)c2CC1	0.622%
N#Cc1c(N)nc2c(c1-c1c[nH]nc1C1CCCCC1)CC(N)CC2 (stereo not given)	23.9%
CN(Cc1cc(Br)cn1C)C(=O)c1cccnc1	-0.766%
Cc1nn(C)c2nc(NC3CCNCC3)sc12	0.889%
O=C(NCc1nncn1C1CC1)c1ccccc1Oc1cccnc1	-0.563%
Cc1ccc2c(C(=O)N(C)C)cc(-c3cnn(CCO)c3)nc2c1C	7.33%
Cc1ccc(C2(O)CCN(C(=O)CCn3c(C)cccc3=O)CC2)nc1	-22.2%
COc1ccc(OC)c(S(=O)(=O)NC(=O)C(C)OC)c1 (stereo not given)	-3.05%
O=C(O)c1ccc(C2CCCN(C(=O)c3ccc[nH]3)C2)cc1 (stereo not given)	3.76%
CCc1nnc(C(C)N2CCN(CCC(=O)NC3CC3)CC2)o1 (stereo not given)	8.34%
CCN(C)C(=O)c1cccc(S(=O)(=O)NCCc2csc(N)n2)c1	-0.697%
O=C(NC1CCCCC1)N1CCC(n2cc(-c3ccccn3)nn2)CC1	-1.68%
N#CC1(C(=O)N2C[C@H]3CC[C@@H]2CN(Cc2ccncc2)C3)CCOCC1	-2.51%
CC(CO)NS(=O)(=O)c1cccc(C(C)C)c1 (stereo not given)	-0.593%
COCCN(CCOC)c1nc2c(s1)c(C)nn2C	0.796%
O=c1[nH]c2ccc(S(=O)(=O)N(CCO)Cc3ccncc3)cc2[nH]1	15.8%
COCCN1CCC(NC(=O)C/C=C/c2ccc(C(C)C)cc2)CC1	-8.07%
Cc1cc(C)c(C(=O)N(C)CCN(C)C(=O)OC(C)(C)C)[nH]1	-0.277%
NC(=O)COc1cccc(Cn2cccn2)c1	-6.59%

SMILES	Percent Effect
CCN(CC)C(CNC(=O)c1cccnc1-n1cncn1)c1ccsc1 (stereo not given)	5%
Cc1n[nH]c(C)c1CCN(C)C(=O)c1ccc(CCC(C)(C)O)cc1	2.23%
O=S(=O)(NCCCn1cncn1)c1ccc2c(c1)CCO2	4.51%
CCCN1CCC(N2CCC(Cn3cc(C4CC4)nn3)CC2)CC1	2.68%
CC(C)COc1cncc(N2CCCC(CC(N)=O)C2)n1 (stereo not given)	10.7%
Cc1nccc(CNC(=O)NC(c2ncc(C)s2)C2CC2)n1 (stereo not given)	0.262%
O=C(c1nc(=O)[nH]c2ccccc12)N1CCCC(CC2CC2)(C(=O)O)C1 (stereo not given)	-0.821%
NC(=O)c1ccc(N2CCN(CCCc3cn[nH]c3)CC2)cc1	-7.64%
c1ccc(OCCCn2ccnc2-c2cn(C3CCNCC3)nn2)cc1	-1.92%
O=C(Cc1ccc(Cl)cc1)N[C@@H]1CCC[C@@H](O)[C@@H]1O	22.5%
CCc1nc(CCNc2ncccc2C#N)sc1C	-3.24%
Cn1cc(CC(=O)N2CCCC(c3ccn[nH]3)C2)cn1 (stereo not given)	-1.05%
CCN(Cc1ccoc1)c1ncc(S(N)(=O)=O)s1	-1.73%
Cc1csc(C(C)(C)NCCOc2ccc(CC#N)cc2)n1	-8.66%
C[C@@H]1CN(Cc2nc(C(N)=O)no2)CC[C@@]1(O)C1CC1	0.276%
COCCNc1ccc(CC2CCCN(C3CCCC3)C2)nn1 (stereo not given)	4.32%
COc1ccc(NC(=O)N2CCOCC(CN(C)C)C2)c(C)c1 (stereo not given)	1.75%
CC(c1ccc(F)cc1F)N1CCN(CCC(=O)O)CC1 (stereo not given)	8.21%
Cc1ccc2c(c1)cc(CN1CC[C@](C)(O)[C@H](C)C1)n2C	9.89%
COc1ccc(OC)c(-c2cc(C(=O)NCC3(CO)CC3)n(C)n2)c1	-3.88%

— ChEMBL document CHEMBL3988442, “University of Dundee, Small-Polar-MMV Screening Library” (2021)
